The supplement of paper PMC12024424
Structures can show the parent of a compound that is named as a salt.

Each compound was assayed on Staphylococcus aureus Sa2 (MRSA, cystic fibrosis isolate) (assay: growth reduction vs untreated control (OD550); higher = stronger antibacterial activity). Conditions: 0.1 mM; 24 h.
Experimental: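 Single-dose screen of the MedChem Express Drug Repurposing Library (0.1 mM, 1% DMSO) against planktonic MRSA S. aureus Sa2 (CF isolate) in TSB in 96-well plates, 37 °C aerobic, 24 h. Assays were run in triplicate and repeated twice.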

SMILES	growth reduction [%]
COCCNCc1ccc(-c2cc3nccc(Oc4ccc(NC(=O)C5(C(=O)Nc6ccc(F)cc6)CC5)cc4F)c3s2)nc1 [Sitravatinib]	100
CC(C)(C)c1ccc(C(O)CCCN2CCC(C(O)(c3ccccc3)c3ccccc3)CC2)cc1 (stereo not given) [Terfenadine]	100
CO[C@@H](Cc1ccc(OCCc2nc(-c3ccccc3)oc2C)c2ccsc12)C(=O)O [Aleglitazar]	92.2
O=C(NCc1c(F)cc(F)cc1F)c1cn2c(c(O)c1=O)C(=O)N1[C@H]3CC[C@H](C3)O[C@@H]1C2 [Bictegravir]	100
C#C[C@]1(O)CC[C@H]2[C@@H]3CCC4=CCCC[C@@H]4[C@H]3C(=C)C[C@@]21CC [Desogestrel]	99.4
O=C(O)Cc1cc(I)c(Oc2ccc(O)c(I)c2)c(I)c1 [Tiratricol]	100
C[C@H](Nc1cc(-c2cnn(C)c2)cc(Nc2cnccn2)n1)c1ccc(F)cc1 [Ilginatinib (maleate)]	100
O=C(O)c1ccc2c(c1)CCCC(c1ccc(Cl)cc1Cl)=C2c1ccc(O[C@H]2CCN(CCCF)C2)cc1	100
OCCN1CCN(CCCN2c3ccccc3Sc3ccc(Cl)cc32)CC1 [Perphenazine]	100
CC(=O)Oc1ccccc1C(=O)Nc1ncc([N+](=O)[O-])s1 [Nitazoxanide]	99.5
CC(C)(C)NC(=O)N[C@H](C(=O)N1C[C@H]2[C@@H]([C@H]1C(=O)NC(CC1CCC1)C(=O)C(N)=O)C2(C)C)C(C)(C)C (stereo not given in full) [Boceprevir]	91.4
CCCCCCCCc1ccc(CCC(N)(CO)CO)cc1 [Fingolimod (hydrochloride)]	100
O=c1[nH]cc(F)c(=O)[nH]1 [5-Fluorouracil]	97.1
CC(C)(C)c1nc(-c2cccc(NS(=O)(=O)c3c(F)cccc3F)c2F)c(-c2ccnc(N)n2)s1 [Dabrafenib (Mesylate)]	98.3
CC(C)OC(=O)CCC/C=C\C[C@@H]1[C@@H](/C=C/[C@@H](O)COc2cccc(C(F)(F)F)c2)[C@H](O)C[C@@H]1O [Travoprost]	100
COc1cccc2c1C(=O)c1c(O)c3c(c(O)c1C2=O)C[C@@](O)(C(=O)CO)C[C@@H]3O[C@H]1C[C@H](N)[C@@H](O)[C@H](C)O1 [Epirubicin (hydrochloride)]	95
Cn1cc(-c2ccncc2)c(-c2ccc(OCc3ccc4ccccc4n3)cc2)n1 [Mardepodect]	100
COc1cc2c(Nc3ccc(Cl)c(Cl)c3F)ncnc2cc1OC[C@@H]1C[C@@H]2CN(C)C[C@@H]2C1 [Tesevatinib]	100
CC(C)Nc1nc2cc(Cl)c(Cl)cc2n1[C@H]1O[C@@H](CO)[C@H](O)[C@@H]1O [Maribavir]	92.7
O=C(c1ccc(OCCN2CCCCC2)cc1)c1c(-c2ccc(O)cc2)sc2cc(O)ccc12 [Raloxifene (hydrochloride)]	99.8
CC(O)c1cc(C(=O)N[C@@H](C)Cn2ccc(-c3ccc(C#N)c(Cl)c3)n2)n[nH]1 (stereo not given in full) [Darolutamide]	100
CCOc1nc2cccc(C(=O)OC(C)OC(=O)OC3CCCCC3)c2n1Cc1ccc(-c2ccccc2-c2nn[nH]n2)cc1 (stereo not given) [Candesartan Cilexetil]	100
CC1(S(=O)(=O)O)CC(=O)c2ccccc2C1=O (stereo not given) [Menadione bisulfite (sodium)]	99.5
COc1cc(NCc2ccc3nc(N)nc(N)c3c2C)cc(OC)c1OC [Trimetrexate]	90.4
C[C@H]1CNCCCN1S(=O)(=O)c1cccc2cncc(F)c12 [Ripasudil]	100
CC(C)COc1ccc(CNC(=O)N(Cc2ccc(F)cc2)C2CCN(C)CC2)cc1 [Pimavanserin tartrate]	100
CNC(=O)c1cc(Oc2ccc(NC(=O)Nc3ccc(Cl)c(C(F)(F)F)c3)c(F)c2)ccn1 [Regorafenib (monohydrate)]	100
O=C(NCc1ccc(Oc2ccccc2)cc1)c1nc(-c2cc(Br)c(O)c(Br)c2)no1	95.3
CC(=C(CCOC(=O)C(C)C)SSC(CCOC(=O)C(C)C)=C(C)N(C=O)Cc1cnc(C)nc1N)N(C=O)Cc1cnc(C)nc1N (stereo in doubt) [Sulbutiamine]	97
Cc1c(Cl)c(C)[n+]([O-])c(Cl)c1-c1noc(-c2cc(O)c(O)c([N+](=O)[O-])c2)n1 [Opicapone]	99.2
